Source: publication PMC7862700, “An all-to-all approach to the identification of sequence-specific readers for epigenetic DNA modifications on cytosine”

Legend:
Assay in all cases: DAPPL (digital affinity profiling via proximity ligation, sequencing); 10 mM Tris-HCl pH 7.5, 50 mM NaCl, 1 mM DTT, 4% glycerol, room temperature, 30 min; GST-TFs on glutathione beads, 16-mer random dsDNA library, 0.1% formaldehyde crosslink after washing; high values mean tight binding
Conditions in all cases: protein: recombinant; tags: N-terminal GST; dsDNA, one strand shown
FLI1 = molecular target: T1, FLI1 (Homo sapiens, UniProt Q01543 1-452)
T1 sequence: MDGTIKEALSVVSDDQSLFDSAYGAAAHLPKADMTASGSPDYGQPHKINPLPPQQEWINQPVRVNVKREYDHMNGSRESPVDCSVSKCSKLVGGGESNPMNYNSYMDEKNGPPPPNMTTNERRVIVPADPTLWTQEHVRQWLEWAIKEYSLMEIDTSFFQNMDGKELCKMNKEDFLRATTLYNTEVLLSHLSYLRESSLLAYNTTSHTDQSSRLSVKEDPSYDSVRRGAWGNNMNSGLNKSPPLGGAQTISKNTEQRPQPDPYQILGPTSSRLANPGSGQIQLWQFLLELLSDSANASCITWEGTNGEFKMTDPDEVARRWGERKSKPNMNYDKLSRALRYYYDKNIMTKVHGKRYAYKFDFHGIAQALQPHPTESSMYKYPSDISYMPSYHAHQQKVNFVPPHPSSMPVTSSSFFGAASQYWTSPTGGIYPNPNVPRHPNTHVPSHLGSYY
Procedure, shortened: (§1)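 Pools were built from human transcription factors expressed in yeast as GST fusions, captured on glutathione beads and DNA-barcoded, along with a tag-only sample. Incubation with 200 nmole of a 16-mer random double-stranded DNA library lasted 30 min at room temperature in Tris/NaCl/DTT/glycerol buffer, and was followed by washing, 0.1% formaldehyde crosslinking, proximity ligation, PCR amplification and Illumina NextSeq500 sequencing. Binding signal is the quotient of each hexamer's read frequency for a factor and its frequency for the tag-only sample.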

ELK1 = molecular target: T2, ELK1 (Homo sapiens, UniProt P19419 1-428)
T2 sequence: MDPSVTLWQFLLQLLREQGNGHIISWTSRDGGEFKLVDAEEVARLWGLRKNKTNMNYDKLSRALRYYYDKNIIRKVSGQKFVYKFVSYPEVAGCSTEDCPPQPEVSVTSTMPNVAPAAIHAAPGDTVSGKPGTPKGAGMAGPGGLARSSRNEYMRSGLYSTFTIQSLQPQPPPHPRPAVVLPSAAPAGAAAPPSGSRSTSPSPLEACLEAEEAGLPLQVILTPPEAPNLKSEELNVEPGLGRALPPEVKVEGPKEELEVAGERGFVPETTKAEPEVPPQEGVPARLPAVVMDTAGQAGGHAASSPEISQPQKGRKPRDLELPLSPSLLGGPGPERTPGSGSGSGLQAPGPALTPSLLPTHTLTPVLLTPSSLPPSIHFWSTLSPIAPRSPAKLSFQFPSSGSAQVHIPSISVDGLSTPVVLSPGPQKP
Procedure, shortened: as §1

GABPA = molecular target: T3, GABPA (Homo sapiens, UniProt Q06546 1-454)
T3 sequence: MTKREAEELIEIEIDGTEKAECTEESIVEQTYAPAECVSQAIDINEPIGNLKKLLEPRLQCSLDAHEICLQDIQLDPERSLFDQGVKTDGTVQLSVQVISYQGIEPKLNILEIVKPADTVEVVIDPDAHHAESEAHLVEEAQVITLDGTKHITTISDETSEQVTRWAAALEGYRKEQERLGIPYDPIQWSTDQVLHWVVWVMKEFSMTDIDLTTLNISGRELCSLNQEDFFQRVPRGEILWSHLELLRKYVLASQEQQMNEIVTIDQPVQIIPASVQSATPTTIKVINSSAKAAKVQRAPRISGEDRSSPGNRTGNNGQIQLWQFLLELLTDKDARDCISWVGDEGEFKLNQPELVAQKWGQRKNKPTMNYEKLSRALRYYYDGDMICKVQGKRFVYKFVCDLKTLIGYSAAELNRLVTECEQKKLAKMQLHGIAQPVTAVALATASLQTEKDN
Procedure, shortened: as §1

ERG = molecular target: T4, ERG (Homo sapiens, UniProt P11308 1-479)
T4 sequence: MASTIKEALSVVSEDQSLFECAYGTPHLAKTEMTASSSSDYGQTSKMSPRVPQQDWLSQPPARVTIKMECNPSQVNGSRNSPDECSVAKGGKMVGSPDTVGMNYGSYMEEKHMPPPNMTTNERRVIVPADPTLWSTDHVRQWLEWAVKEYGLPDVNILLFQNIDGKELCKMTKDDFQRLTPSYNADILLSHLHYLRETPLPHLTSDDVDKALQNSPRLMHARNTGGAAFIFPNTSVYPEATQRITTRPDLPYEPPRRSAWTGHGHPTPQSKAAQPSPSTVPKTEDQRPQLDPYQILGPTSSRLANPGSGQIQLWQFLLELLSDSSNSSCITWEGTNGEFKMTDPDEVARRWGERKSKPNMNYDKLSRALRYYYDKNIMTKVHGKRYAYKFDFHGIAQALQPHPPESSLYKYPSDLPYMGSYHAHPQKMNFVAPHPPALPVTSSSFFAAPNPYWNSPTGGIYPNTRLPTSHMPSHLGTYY
Procedure, shortened: as §1

ELF1 = ELF1 (Homo sapiens, UniProt P32519 1-619)
Procedure, shortened: as §1

EHF = molecular target: T5, EHF (Homo sapiens, UniProt Q9NZC4 1-300)
T5 sequence: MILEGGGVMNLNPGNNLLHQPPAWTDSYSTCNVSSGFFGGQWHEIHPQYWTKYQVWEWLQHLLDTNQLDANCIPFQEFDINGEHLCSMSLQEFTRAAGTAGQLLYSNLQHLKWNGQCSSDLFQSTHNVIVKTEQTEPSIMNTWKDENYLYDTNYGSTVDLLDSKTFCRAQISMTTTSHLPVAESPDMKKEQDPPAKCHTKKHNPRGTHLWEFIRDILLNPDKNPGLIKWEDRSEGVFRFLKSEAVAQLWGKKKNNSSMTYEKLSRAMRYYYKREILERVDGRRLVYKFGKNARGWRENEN
Procedure, shortened: as §1

SPI1 = SPI1 (Homo sapiens, UniProt P17947 1-270)
Procedure, shortened: as §1

SPIB = SPIB (Homo sapiens, UniProt Q01892 1-262)
Procedure, shortened: as §1

ELK3 = molecular target: T6, ELK3 (Homo sapiens, UniProt P41970 1-407)
T6 sequence: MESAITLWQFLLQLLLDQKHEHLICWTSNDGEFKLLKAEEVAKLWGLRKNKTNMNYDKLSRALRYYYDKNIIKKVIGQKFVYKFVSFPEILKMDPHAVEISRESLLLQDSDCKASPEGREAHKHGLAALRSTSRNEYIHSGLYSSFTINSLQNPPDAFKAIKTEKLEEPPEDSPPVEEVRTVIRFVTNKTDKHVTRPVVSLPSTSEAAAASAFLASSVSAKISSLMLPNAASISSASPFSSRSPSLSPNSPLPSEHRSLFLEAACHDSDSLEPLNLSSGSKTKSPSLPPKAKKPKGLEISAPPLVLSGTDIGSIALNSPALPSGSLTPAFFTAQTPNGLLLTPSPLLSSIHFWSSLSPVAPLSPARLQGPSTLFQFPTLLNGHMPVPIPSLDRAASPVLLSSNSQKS
Procedure, shortened: as §1

Sequence of SPIB (Q01892 whole entry): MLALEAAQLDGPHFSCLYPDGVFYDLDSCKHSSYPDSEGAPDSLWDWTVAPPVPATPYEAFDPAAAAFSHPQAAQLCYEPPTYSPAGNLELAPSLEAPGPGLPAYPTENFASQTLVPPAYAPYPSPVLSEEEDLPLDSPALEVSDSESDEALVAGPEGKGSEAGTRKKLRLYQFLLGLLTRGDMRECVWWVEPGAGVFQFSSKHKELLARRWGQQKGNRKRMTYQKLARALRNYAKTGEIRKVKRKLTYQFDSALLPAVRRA
Sequence of ELF1 (P32519 whole entry): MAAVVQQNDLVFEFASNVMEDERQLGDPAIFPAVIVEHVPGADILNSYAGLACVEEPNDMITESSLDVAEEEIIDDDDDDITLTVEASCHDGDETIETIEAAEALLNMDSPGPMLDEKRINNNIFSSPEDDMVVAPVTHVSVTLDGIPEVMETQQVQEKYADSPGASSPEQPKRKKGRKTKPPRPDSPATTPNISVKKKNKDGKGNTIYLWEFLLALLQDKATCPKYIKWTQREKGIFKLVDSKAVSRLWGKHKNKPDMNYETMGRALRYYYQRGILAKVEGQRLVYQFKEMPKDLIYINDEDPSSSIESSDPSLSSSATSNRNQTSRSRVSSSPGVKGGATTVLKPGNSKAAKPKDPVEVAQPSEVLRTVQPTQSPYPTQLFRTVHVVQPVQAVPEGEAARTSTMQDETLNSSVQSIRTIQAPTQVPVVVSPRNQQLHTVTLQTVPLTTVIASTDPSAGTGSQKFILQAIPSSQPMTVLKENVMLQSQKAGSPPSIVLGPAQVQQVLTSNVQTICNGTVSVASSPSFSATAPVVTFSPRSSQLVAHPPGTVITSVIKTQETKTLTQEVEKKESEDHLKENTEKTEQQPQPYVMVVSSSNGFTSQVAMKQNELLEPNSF

Sequence	binding signal (FLI1)	binding signal (ELK1)	binding signal (GABPA)	binding signal (ERG)	binding signal (ELF1)	binding signal (EHF)	binding signal (SPI1)	binding signal (SPIB)	binding signal (ELK3)
TATATA	1.23 fold enrichment (6-mer frequency, TF over GST control)	1.37 fold enrichment (6-mer frequency, TF over GST control)	1.26 fold enrichment (6-mer frequency, TF over GST control)	1.3 fold enrichment (6-mer frequency, TF over GST control)	1.32 fold enrichment (6-mer frequency, TF over GST control)	1.32 fold enrichment (6-mer frequency, TF over GST control)	1.21 fold enrichment (6-mer frequency, TF over GST control)	1.49 fold enrichment (6-mer frequency, TF over GST control)	1.17 fold enrichment (6-mer frequency, TF over GST control)
TCCGGC	2.29 fold enrichment (6-mer frequency, TF over GST control)	2.4 fold enrichment (6-mer frequency, TF over GST control)	2.12 fold enrichment (6-mer frequency, TF over GST control)	2.58 fold enrichment (6-mer frequency, TF over GST control)	2 fold enrichment (6-mer frequency, TF over GST control)	2.18 fold enrichment (6-mer frequency, TF over GST control)	2.19 fold enrichment (6-mer frequency, TF over GST control)	2.42 fold enrichment (6-mer frequency, TF over GST control)	2.45 fold enrichment (6-mer frequency, TF over GST control)
CTGGAT	1.31 fold enrichment (6-mer frequency, TF over GST control)	1.19 fold enrichment (6-mer frequency, TF over GST control)	1.38 fold enrichment (6-mer frequency, TF over GST control)	1.38 fold enrichment (6-mer frequency, TF over GST control)	1.36 fold enrichment (6-mer frequency, TF over GST control)	1.32 fold enrichment (6-mer frequency, TF over GST control)	1.25 fold enrichment (6-mer frequency, TF over GST control)	1.36 fold enrichment (6-mer frequency, TF over GST control)	1.31 fold enrichment (6-mer frequency, TF over GST control)
AAGAAA	1.08 fold enrichment (6-mer frequency, TF over GST control)	1.14 fold enrichment (6-mer frequency, TF over GST control)	1.25 fold enrichment (6-mer frequency, TF over GST control)	1.2 fold enrichment (6-mer frequency, TF over GST control)	1.15 fold enrichment (6-mer frequency, TF over GST control)	1.18 fold enrichment (6-mer frequency, TF over GST control)	1.22 fold enrichment (6-mer frequency, TF over GST control)	1.1 fold enrichment (6-mer frequency, TF over GST control)	1.22 fold enrichment (6-mer frequency, TF over GST control)
TTTAAA	1.27 fold enrichment (6-mer frequency, TF over GST control)	1.26 fold enrichment (6-mer frequency, TF over GST control)	1.19 fold enrichment (6-mer frequency, TF over GST control)	1.2 fold enrichment (6-mer frequency, TF over GST control)	1.29 fold enrichment (6-mer frequency, TF over GST control)	1.21 fold enrichment (6-mer frequency, TF over GST control)	1.31 fold enrichment (6-mer frequency, TF over GST control)	1.17 fold enrichment (6-mer frequency, TF over GST control)	1.32 fold enrichment (6-mer frequency, TF over GST control)
TAATAC	1.11 fold enrichment (6-mer frequency, TF over GST control)	1.07 fold enrichment (6-mer frequency, TF over GST control)	1.04 fold enrichment (6-mer frequency, TF over GST control)	1.09 fold enrichment (6-mer frequency, TF over GST control)	1.13 fold enrichment (6-mer frequency, TF over GST control)	1.13 fold enrichment (6-mer frequency, TF over GST control)	1.05 fold enrichment (6-mer frequency, TF over GST control)	1.06 fold enrichment (6-mer frequency, TF over GST control)	1.04 fold enrichment (6-mer frequency, TF over GST control)
ACGAAT	1.12 fold enrichment (6-mer frequency, TF over GST control)	1.1 fold enrichment (6-mer frequency, TF over GST control)	1.22 fold enrichment (6-mer frequency, TF over GST control)	1.07 fold enrichment (6-mer frequency, TF over GST control)	1.15 fold enrichment (6-mer frequency, TF over GST control)	1.13 fold enrichment (6-mer frequency, TF over GST control)	1.13 fold enrichment (6-mer frequency, TF over GST control)	1.15 fold enrichment (6-mer frequency, TF over GST control)	1.13 fold enrichment (6-mer frequency, TF over GST control)
GTATCC	1.88 fold enrichment (6-mer frequency, TF over GST control)	1.9 fold enrichment (6-mer frequency, TF over GST control)	1.78 fold enrichment (6-mer frequency, TF over GST control)	1.89 fold enrichment (6-mer frequency, TF over GST control)	1.89 fold enrichment (6-mer frequency, TF over GST control)	1.92 fold enrichment (6-mer frequency, TF over GST control)	1.7 fold enrichment (6-mer frequency, TF over GST control)	1.89 fold enrichment (6-mer frequency, TF over GST control)	1.88 fold enrichment (6-mer frequency, TF over GST control)
